Screens: PubChem, National Center for Advancing Translational Sciences (NCATS)
TRb-SRC2 inh – qHTS for Inhibitors of the Interaction of Thyroid Hormone Receptor and Steroid Receptor Coregulator 2 | Thyroid hormone receptor beta (Homo sapiens), P10828 | TRbeta-SRC2 peptide binding, fluorescence polarization; receptor liganded with 1 µM T3 | Potency, µM (titrated, usually from 106 µM), without a hit: at the top dose activity change, negative = inhibition, actives largely listed as inhibitors | actives 0.065% (n = 280,000);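 note: potency is the fitted concentration of half-maximal effect; plate controls were bound peptide for no effect and peptide without receptor for full effect; nearly all actives have a fitted effect of over 50% in size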
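Read-out is fluorescence polarization (555 nm excitation, 632 nm emission) of a Texas Red SRC2 coactivator peptide; loss of signal reflects blocked binding to human TRb ligand-binding domain in the presence of 1 uM T3.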
VDR inh – Inhibitors of the vitamin D receptor (VDR): qHTS; VDR-SRC2-3 peptide fluorescence polarization, 2 h; Potency, µM, without a hit: max response, negative = inhibition, actives largely listed as inhibitors; actives 0.93% (n = 400,000); AID 504847, 2011; note: potency is the fitted concentration of half-maximal effect; % is set by controls: 0 for no effect and ±100 for the full control effect
Target sequence (P11473 whole entry, looked up): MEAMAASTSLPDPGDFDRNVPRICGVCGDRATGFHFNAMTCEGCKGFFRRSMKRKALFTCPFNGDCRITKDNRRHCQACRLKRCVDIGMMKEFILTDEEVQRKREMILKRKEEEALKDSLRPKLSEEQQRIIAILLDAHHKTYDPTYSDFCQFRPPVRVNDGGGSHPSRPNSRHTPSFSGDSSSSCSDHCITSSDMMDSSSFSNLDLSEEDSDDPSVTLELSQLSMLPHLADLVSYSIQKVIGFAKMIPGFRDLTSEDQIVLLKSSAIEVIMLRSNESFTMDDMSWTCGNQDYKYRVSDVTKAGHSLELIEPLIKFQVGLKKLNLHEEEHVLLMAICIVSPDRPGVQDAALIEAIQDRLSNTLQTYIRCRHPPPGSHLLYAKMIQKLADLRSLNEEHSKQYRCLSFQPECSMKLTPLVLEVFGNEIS
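Signal is fluorescence polarization, reporting how far test compounds block the interaction of VDR with the SRC2-3 coregulator peptide after a 2 h room-temperature incubation.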
GCN5L2 inh – qHTS Assay for Inhibitors of GCN5L2; Histone acetyltransferase KAT2A (Homo sapiens), Q92830; Potency, µM (series often up to 58.9 µM), for the others: top-dose activity change, negative = inhibition, most hits filed as inhibitors; GCN5L2 HAT assay, ThioGlo1 CoA-SH fluorescence; actives 0.21% (n = 390,000); note: potency is the fitted concentration of half-maximal effect; % is set by controls: 0 for no effect and ±100 for the full control effect
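Preincubate 20nM GCN5L2 with compound 15 min, RT → add 50uM ThioGlo1 + 75uM H3(1-25) + 70uM acetyl-CoA → read fluorescence 0 and 20 min. Primary qHTS; fluorescent artifacts likely.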
RGS12 GoLoco inh – qHTS Assay for Inhibitors of RGS12 GoLoco Motif Activity (Red Fluorophore); Potency, µM (top dose mostly 61.6 µM), without a hit: top-dose activity, negative = inhibition, most hits filed as inhibitors; AID 880, 2007; actives 0.44% (n = 230,000); Guanine nucleotide-binding protein G(i) subunit alpha-1 (Homo sapiens), P63096; Gai1:RGS12 GoLoco peptide FP, rhodamine, 10 min; active = well fitted inhibition curve with a large enough effect, not every such curve was filed as active; inactive = no such curve, though single readings can be large or run the other way; note: potency is the fitted concentration of half-maximal effect; % is set by controls: 0 for no effect and ±100 for the full control effect; nearly all actives have a fitted effect of over 30% in size
Target sequence (P63096 whole entry, looked up): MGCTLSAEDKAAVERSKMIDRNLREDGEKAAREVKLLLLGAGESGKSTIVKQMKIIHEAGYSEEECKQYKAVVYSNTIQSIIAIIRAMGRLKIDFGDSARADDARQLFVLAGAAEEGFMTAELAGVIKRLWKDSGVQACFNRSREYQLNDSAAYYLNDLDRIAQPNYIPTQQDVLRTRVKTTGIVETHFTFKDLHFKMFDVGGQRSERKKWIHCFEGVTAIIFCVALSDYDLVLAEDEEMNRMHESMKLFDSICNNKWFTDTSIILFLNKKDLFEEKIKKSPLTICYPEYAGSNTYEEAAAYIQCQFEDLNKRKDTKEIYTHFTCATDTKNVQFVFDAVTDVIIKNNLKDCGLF
TR SRC2 fluor cs – Total Fluorescence Counterscreen for Inhibitors of the Interaction of Thyroid Hormone Receptor and Steroid Receptor Coregulator 2. TRb/SRC2 Texas Red total fluorescence interference. Potency, µM (doses to about 106 µM), without a hit: top-dose fluorescence change, negative = quenching. actives 0.29% (n = 280,000); active = well fitted curve in either direction with a large enough effect; inconclusive = small, poorly fitted or top-dose-only effect; note: potency is the fitted concentration of half-maximal effect; % is set by controls: 0 for no effect and ±100 for the full control effect
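Human TRb ligand-binding domain at 0.6 uM with 20 nM Texas Red SRC2 peptide in Tris buffer containing 1 uM T3 and 5% DMSO, incubated with compound 5 h at ambient temperature. Total fluorescence (555/632 nm) calculated as parallel + 2 × perpendicular.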
USP1 UbRho – Inhibitors of USP1/UAF1: Hit Validation in Primary Assay; shares compounds with VDR inh; actives 50% (n = 50); Ub-Rhodamine cleavage, fluorescence kinetic read; Potency, µM (highest dose often 56.8 µM), inactives show top-dose activity change, negative = inhibition, actives largely listed as inhibitors
VDR confirm – qHTS for Inhibitors of the vitamin D receptor (VDR): Hit Validation in Primary Screen. VDR-coactivator inhibition assay, qHTS confirmation. AID 602199, 2012. Potency, µM, actives largely listed as inhibitors. shares compounds with VDR inh. actives 89% (n = 840); note: potency is the fitted concentration of half-maximal effect
VDR FP fluor – qHTS for Inhibitors of the vitamin D receptor (VDR): Hit Validation using a Fluorescein Assay; shares compounds with VDR inh; VDR-coactivator binding, fluorescein fluorescence polarization; Potency, µM (series often up to 57.1 µM), without a hit: at the highest dose activity change, negative = inhibition, most hits filed as inhibitors; actives 48% (n = 840); AID 602200, 2012; note: potency is the fitted concentration of half-maximal effect
VDR bla reporter – qHTS for Inhibitors of the vitamin D receptor (VDR): Hit Validation using a Beta-Lactamase Assay; shares compounds with VDR inh; VDR beta-lactamase reporter cells, FRET ratio; cells co-treated with VDR agonist LG190178; Potency, µM (titrated, usually from 46.1 µM), for the others: top-dose activity change, negative = inhibition, most hits filed as inhibitors; actives 23% (n = 840); note: potency is the fitted concentration of half-maximal effect; % is set by controls: 0 for no effect and ±100 for the full control effect
VDR viability – qHTS for Inhibitors of the vitamin D receptor (VDR): Hit Validation using a Cytotoxicity Assay; shares compounds with VDR inh; cytotoxicity counter-screen, cell viability, qHTS; Potency, µM (top dose mostly 48.3 µM), without a hit: at the highest dose activity change, negative = cytotoxicity, usual class: cytotoxic; actives 18% (n = 840);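 note: potency is the fitted concentration of half-maximal effect; plate controls were DMSO for no effect and high-concentration cycloheximide for full effect; nearly all actives have a fitted effect of over 75% in size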
Numbers without * were called inactive; ? = inconclusive; . = no result given; ! = not confirmed by another sample; [ ] = remark or other dose. A selection: hits, their analogues and other compounds. The true share with any hit is near 1.2%. Unless noted, calls come from the whole dose curve; as a rule, active = well fitted curve in the direction sought with a large enough effect; inconclusive = small, poorly fitted or top-dose-only effect, or another doubt; inactive = no such curve, though single readings can be large; an effect the other way counts as inactive or inconclusive.

SMILES	TRb-SRC2 inh	VDR inh	GCN5L2 inh	RGS12 GoLoco inh	TR SRC2 fluor cs	VDR confirm	VDR FP fluor	VDR bla reporter	VDR viability	others
O=C1NN(C(=O)Nc2ccc(Br)cc2)C(c2ccccc2)C1c1ccccc1 (configuration not stated)	-3%	-17%	-18%	.	-2%	.	.	.	.
ONCc1ccccc1	-17%	-2%	-2%	.	?	.	.	.	.
CCOc1cc(/C=C2\N=C(C)OC2=O)cc(Cl)c1OCC(=O)OC	.	45µM*	.	.	.	9.5*	?	-2%	10%
O=c1[nH]c(/C=C/c2cccc([N+](=O)[O-])c2)c([N+](=O)[O-])c(=O)[nH]1	.	28µM*	-12%	.	.	12*	7.1µM*	24%	?
CC(C)COc1ccc(C(=O)CCN2CCCCC2)cc1	?	?	-1%	-16%	2%	.	.	.	.
CC1(C)CC(=O)C2=C(C1)OC1=C(C(=O)CC(C)(C)C1)C2c1ccc(O)cc1O	-1%	8.9µM*	-14%	-14%	-3%	6.7*	?	16µM*	?
CC(N=Cc1cccc(O)c1O)c1ccccc1 (configuration not stated)	-20%	50µM*	-16%	61%	-19%	20*	10µM*	12µM*	-17%
O=C(Nc1cc(S(=O)(=O)N2CCOCC2)ccc1N1CCCC1)c1ccc(Cl)cc1	.	?	?	.	.	13*	7.9µM*	-16%	?
Cc1ccccc1OCCCN1C(=O)C(=O)c2cccc(C)c21	10%	32µM*	-16%	8%	-1%	?	11µM*	2%	20%
CCN(CC)C1CC(=O)N(c2cccc(C)c2)C1=O (configuration not stated)	2%	.	12%	-16%	0%	.	.	.	.
CCOC(=O)CN1C(=O)N[C@@H](c2cccc(C(F)(F)F)c2)[C@H](C(=O)OC)[C@H]1C	4%[11.2 µM]	.	.	6%[14.2 µM]	-3%[11.2 µM]	.	.	.	.
CCCc1c(OCCCOc2ccc(OCC(=O)O)cc2)ccc(CC=O)c1O	1%	35µM*	?	2%	-1%	.	.	.	.	USP1 UbRho=59µM*
Cc1ccc(S(=O)(=O)N2CCN(S(=O)(=O)c3ccc4c(c3)OCCCO4)CC2)cc1	.	1%	.	.	.	.	.	.	.
CC1=CC2C3CC(C=C3C)C2C1 (configuration not stated)	1%[201 µM]	.	.	.	-5%[201 µM]	.	.	.	.
CCN(CC)CCOCCOC(=O)C(CC)(CC)c1ccccc1 (tested in a mixture with another compound)	11%	0%	-5%	9%	-4%	.	.	.	.
O=C(Oc1csc(=S)n1C(=O)c1ccccc1)c1ccccc1	-4%	?	0%	12%	-5%	?	8.9µM*	-5%	14%
CN[C@@H](CCCN=C(N)N)C(=O)N[C@@H](CCCCN)C(=O)N1CCC[C@H]1C(=O)N[C@@H](Cc1c[nH]c2ccccc12)C(=O)N[C@H](C(=O)N[C@H](CC(C)C)C(=O)O)C(C)(C)C	1%	7%	-15%	.	5%	.	.	.	.
CC(=O)Nc1nc(C)c(-c2csc(Nc3cccc(C(C)=O)c3)n2)s1	.	-13%	12%	.	.	.	.	.	.
Nc1cc(S(=O)(=O)N2CCCCC2)ccc1N1CCCCC1	.	-8%	-9%	.	.	.	.	.	.
COc1ccc(C2=CC(=O)N(Nc3ccccc3)C2=O)cc1	-8%	?	-5%	-4%	-1%	3.2*	3.5µM*	-7%	13%
CCOc1cc(/C=C2/C(=O)ON=C2C)cc(Br)c1O	.	56µM*	-7%	.	.	9.5*	233%	33%	11%
O=C(O)c1ccc(C=C(c2nc3ccccc3s2)c2nc3ccccc3s2)cc1	-5%	?	-5%	1%	-4%	13*	16µM*	23µM*	-25%
Cc1[nH]n(-c2ccccc2)c(=O)c1C=Nc1cccc2cccnc12	2%	-11%	-9%	5%	-2%	.	.	.	.
S=C(c1ccc(-c2cccc(Cl)c2)o1)N1CCCCC1	0%	4%	-4%	8%	-4%	.	.	.	.
CCOc1ccc(C(Nc2cccnc2)c2cc(Cl)c3cccnc3c2O)cc1 (configuration not stated)	-2%	?	-20%	12%	-2%	7.1*	?	-21%	?
SMILES	TRb-SRC2 inh	VDR inh	GCN5L2 inh	RGS12 GoLoco inh	TR SRC2 fluor cs	VDR confirm	VDR FP fluor	VDR bla reporter	VDR viability	others
CC(=O)N1CCN(C(=S)c2ccc(-c3ccc(Cl)cc3)o2)CC1	3%	50µM*	-9%	.	-3%	27*	?	26%	5%
O=c1[nH]c(/C=C\c2cccc(Cl)c2)nc(O)c1[N+](=O)[O-]	.	28µM*	-11%	.	.	13*	?	20%	16%
S=C1NCN(Cc2cccnc2)CN1	7%	2%	0%	3%	-4%	.	.	.	.
Cc1ccc(/C=C/C(=O)c2nc3ccccc3[nH]2)cc1	15%	?	-5%	1%	-2%	?	?	?	-14%
O=C(Nc1ccc(Cl)c(Cl)c1)c1ccc(Cl)c(Cl)c1	6%	-11%	0%	5%	2%	.	.	.	.
CC(C)(N)C(=O)N[C@@H]1C(=O)N2[C@@H]1SC(C)(C)[C@H]2C(=O)O	.	.	.	6%[14.2 µM]	.	.	.	.	.
NC(=O)c1ccc2nc(-c3ccc(Oc4ccc(Cl)cc4)cc3)[nH]c2c1	-7%	-2%	5%	.	?	.	.	.	.
